Results published in ChEMBL document CHEMBL5606458, “ASAP - ZIKV NS2B-NS3 protease fluorescence single point” (2024).
Hit rate of the full screen: of about 2,700 compounds, about 160 (5.9%) showed an effect of 50% or more. Shown is part of a subset that was picked to be rich in strong results.

Target: Nonstructural protein 3 (Zika virus) (UniProt A0A024AXB9)
[1] = PRVABC59, Concentration 15.0 uM, Number of replicates 1.0

Sequence of Nonstructural protein 3 (Zika virus) (A0A024AXB9 as listed by the source): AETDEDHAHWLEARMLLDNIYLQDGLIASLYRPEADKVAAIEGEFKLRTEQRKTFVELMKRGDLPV

Question: How did the inhibition [1] turn out when `O=C(NCc1nnc(-c2ccccc2)o1)c1cc(Cl)ccc1NS(=O)(=O)c1ccc(Oc2ccccc2Cl)cc1` was run?
Answer: Its inhibition is 54.2%.

Question: For `O=C(NCc1ccccc1)c1cc(Cl)ccc1NS(=O)(=O)c1ccc(Oc2ccccc2Cl)cc1`, which inhibition [1] is on record?
Answer: Its inhibition is 11.2%.

Question: For `O=C(NCc1coc(-c2ccccc2)n1)c1cc(Cl)ccc1NS(=O)(=O)c1ccc(Oc2ccccc2Cl)cc1`, which inhibition [1] is on record?
Answer: Its inhibition is 45.4%.

Question: Which inhibition [1] does the source give for `O=C(NCc1cccc(-c2ccccc2)c1)c1cc(Cl)ccc1NS(=O)(=O)c1ccc(Oc2ccccc2Cl)cc1` here?
Answer: Its inhibition is 54.4%.

Question: For `O=C(NCc1ccccc1-c1ccccc1)c1cc(Cl)ccc1NS(=O)(=O)c1ccc(Oc2ccccc2Cl)cc1`, which inhibition [1] is on record?
Answer: Its inhibition is 13.1%.

Question: How did the inhibition [1] turn out when `O=C(NCc1ccc(-c2ccccc2)cc1)c1cc(Cl)ccc1NS(=O)(=O)c1ccc(Oc2ccccc2Cl)cc1` was run?
Answer: Its inhibition is 9%.

Question: Which results are given for `Cn1cccc(CN2CCC(c3c[nH]c4cccnc34)CC2)c1=O`?
Answer: inhibition (PRVABC59, Concentration 49.5 uM, Number of replicates 2.0, Standard deviation 0.07177165759495889 %): -0.869%; inhibition (PRVABC59, Concentration 99.01 uM, Number of replicates 2.0, Standard deviation 0.38070186159308106 %): 1.77%; inhibition (PRVABC59, Concentration 198.0 uM, Number of replicates 2.0, Standard deviation 0.010921765735719036 %): 3.27%

Question: Which inhibition [1] does the source give for `O=C(c1cc(Cl)ccc1NS(=O)(=O)c1ccc(Oc2ccccc2Cl)cc1)N1CCNC(=O)C12CCCCC2` here?
Answer: The inhibition was 17.6%.

Question: With `COc1ccccc1[C@H](C)NC(=O)C1CCN(c2ccc(C=O)cc2)CC1` as the compound, how does the inhibition (PRVABC59, Concentration 10.0 uM, Number of replicates 1.0) read?
Answer: The inhibition was 25.4%.

Question: For `Cc1cc(CO)c2cccc(NCc3ccc(S(N)(=O)=O)cc3)c2n1`, which inhibition (PRVABC59, Concentration 49.95 uM, Number of replicates 2.0, Standard deviation 2.3986730749821903 %) is on record?
Answer: Its inhibition is -5.11%.

Question: And the inhibition (PRVABC59, Concentration 99.9 uM, Number of replicates 2.0, Standard deviation 1.886822696290366 %)?
Answer: The inhibition was -8.96%.

Question: What does the source list for `Cc1cc(CO)c2cccc(NCc3ccc(C(N)=O)cc3)c2n1`?
Answer: inhibition (PRVABC59, Concentration 49.95 uM, Number of replicates 2.0, Standard deviation 0.6911398690966805 %): -7.9%; inhibition (PRVABC59, Concentration 99.9 uM, Number of replicates 2.0, Standard deviation 1.6597447488203414 %): -2.82%

Question: What does the source list for `Cc1cc(N)cc(CNC(=O)c2ccccc2Cc2cccc3c(CO)cc(C)nc23)c1`?
Answer: inhibition (PRVABC59, Concentration 49.95 uM, Number of replicates 2.0, Standard deviation 0.03145975642768365 %): 34.6%; inhibition (PRVABC59, Concentration 99.9 uM, Number of replicates 2.0, Standard deviation 1.7408307334956623 %): 60.7%

Question: `Cc1cc(N)cc(CNC(=O)Cc2cccc3c(CO)cc(C)nc23)c1` was tested. Which inhibition (PRVABC59, Concentration 49.95 uM, Number of replicates 2.0, Standard deviation 1.6254724488978287 %) did it give?
Answer: Its inhibition is 7.61%.

Question: What about the inhibition (PRVABC59, Concentration 99.9 uM, Number of replicates 2.0, Standard deviation 2.5640510708053585 %) of the same compound?
Answer: Its inhibition is 31.2%.

Question: What does the source list for `Cc1cc(N)cc(CNC(=O)c2cccc(Cc3cccc4c(CO)cc(C)nc34)c2)c1`?
Answer: inhibition (PRVABC59, Concentration 49.95 uM, Number of replicates 2.0, Standard deviation 0.660675115468642 %): 22.4%; inhibition (PRVABC59, Concentration 99.9 uM, Number of replicates 2.0, Standard deviation 1.0067445744655332 %): 46.9%

Question: `Cc1cc(N)cc(CNc2cccc3c(CO)cc(C)nc23)c1` was tested. Which inhibition (PRVABC59, Concentration 49.95 uM, Number of replicates 2.0, Standard deviation 0.17563299841544527 %) did it give?
Answer: Its inhibition is 36.2%.

Question: What about the inhibition (PRVABC59, Concentration 99.9 uM, Number of replicates 2.0, Standard deviation 0.025091199030293523 %) of the same compound?
Answer: Its inhibition is 52.6%.

Question: `Cc1c(C(=O)N2CCC(n3cc(CO)nn3)CC2)[nH]c2cc(Cl)cc(Cl)c12` was tested. Which inhibition (PRVABC59, Concentration 49.5 uM, Number of replicates 2.0, Standard deviation 1.4208906347015848 %) did it give?
Answer: Its inhibition is 4.02%.

Question: And the inhibition (PRVABC59, Concentration 99.01 uM, Number of replicates 2.0, Standard deviation 0.494827603753062 %)?
Answer: The inhibition was 9.8%.

Question: What about the inhibition (PRVABC59, Concentration 198.0 uM, Number of replicates 2.0, Standard deviation 0.23449629857012413 %) of the same compound?
Answer: Its inhibition is 15.6%.

Question: What does the source list for `Cc1cc(CO)c2cccc(Cc3cccc(C(=O)Nc4cc(C)on4)c3)c2n1`?
Answer: inhibition (PRVABC59, Concentration 49.95 uM, Number of replicates 2.0, Standard deviation 0.5505632705734445 %): 18.4%; inhibition (PRVABC59, Concentration 99.9 uM, Number of replicates 2.0, Standard deviation 1.053935557806211 %): 51.2%

Question: `Cc1cc(CO)c2cccc(CC(=O)Nc3cc(C)[nH]n3)c2n1` was tested. Which inhibition (PRVABC59, Concentration 49.95 uM, Number of replicates 2.0, Standard deviation 1.1960706203468343 %) did it give?
Answer: The inhibition was 0.209%.

Question: What about the inhibition (PRVABC59, Concentration 99.9 uM, Number of replicates 2.0, Standard deviation 0.6463869966486608 %) of the same compound?
Answer: The inhibition was 7.1%.

Question: `Cc1cc(CO)c2cccc(CC(=O)Nc3cc(C)on3)c2n1` was tested. Which inhibition (PRVABC59, Concentration 49.95 uM, Number of replicates 2.0, Standard deviation 1.089187856250299 %) did it give?
Answer: Its inhibition is 91.5%.

Question: What about the inhibition (PRVABC59, Concentration 99.9 uM, Number of replicates 2.0, Standard deviation 0.03053454880917251 %) of the same compound?
Answer: Its inhibition is 93.2%.

Question: Which results are given for `Cc1cc(CO)c2cccc(Cc3cccc(C(=O)Nc4cc(C)[nH]n4)c3)c2n1`?
Answer: inhibition (PRVABC59, Concentration 49.95 uM, Number of replicates 2.0, Standard deviation 3.093641395210206 %): 6.52%; inhibition (PRVABC59, Concentration 99.9 uM, Number of replicates 2.0, Standard deviation 2.134087804085351 %): 9.51%

Question: What does the source list for `Cc1cc(CO)c2cccc(CC(=O)Nc3cc(O)[nH]n3)c2n1`?
Answer: inhibition (PRVABC59, Concentration 49.95 uM, Number of replicates 2.0, Standard deviation 0.5293246306718348 %): -5.29%; inhibition (PRVABC59, Concentration 99.9 uM, Number of replicates 2.0, Standard deviation 0.9008701737196211 %): 1.86%

Question: With `Cc1cc(CO)c2cccc(Cc3ccccc3C(=O)Nc3cc(C)on3)c2n1` as the compound, how does the inhibition (PRVABC59, Concentration 49.95 uM, Number of replicates 2.0, Standard deviation 0.7445712834152752 %) read?
Answer: The inhibition was -2.77%.

Question: And the inhibition (PRVABC59, Concentration 99.9 uM, Number of replicates 2.0, Standard deviation 1.0119877161772735 %)?
Answer: The inhibition was 0.512%.

Question: Which inhibition (PRVABC59, Concentration 49.5 uM, Number of replicates 2.0, Standard deviation 0.024233932131581936 %) does the source give for `CNC(=O)c1nc(Cl)ccc1NS(=O)(=O)c1ccc(Oc2ccccc2Cl)cc1` here?
Answer: Its inhibition is -1.72%.

Question: `O=C(Nc1nc(Cl)nc2nc[nH]c12)c1cc(Cl)ccc1NS(=O)(=O)c1ccc(Oc2ccccc2Cl)cc1` was tested. Which inhibition [1] did it give?
Answer: Its inhibition is 22.5%.

Question: `Cc1nn([C@@H](C)c2nnnn2C2CC2)cc1C1CCNCC1` was tested. Which inhibition (PRVABC59, Concentration 49.5 uM, Number of replicates 2.0, Standard deviation 2.3033064314790743 %) did it give?
Answer: The inhibition was -1.29%.

Question: What about the inhibition (PRVABC59, Concentration 99.01 uM, Number of replicates 2.0, Standard deviation 2.6844291293545366 %) of the same compound?
Answer: Its inhibition is -0.376%.

Question: What about the inhibition (PRVABC59, Concentration 198.0 uM, Number of replicates 2.0, Standard deviation 0.3562668047004051 %) of the same compound?
Answer: Its inhibition is -3.04%.

Question: For `CC(C)(C)c1csc(NC(=O)c2cc(Cl)ccc2NS(=O)(=O)c2ccc(Oc3ccccc3Cl)cc2)n1`, which inhibition [1] is on record?
Answer: Its inhibition is 22.1%.

Question: For `Cc1cc(CO)c2cccc(Cc3ccccc3NC(=O)c3nc(-c4ccccc4)oc3C(F)(F)F)c2n1`, which inhibition (PRVABC59, Concentration 49.95 uM, Number of replicates 2.0, Standard deviation 1.8373680900098652 %) is on record?
Answer: The inhibition was 5.06%.

Question: What about the inhibition (PRVABC59, Concentration 99.9 uM, Number of replicates 2.0, Standard deviation 1.2469667752869535 %) of the same compound?
Answer: Its inhibition is 9.26%.

Question: Which inhibition (PRVABC59, Concentration 49.95 uM, Number of replicates 2.0, Standard deviation 2.83494201600161 %) does the source give for `Cc1cc(CO)c2cccc(Cc3cccc(NC(=O)c4nc(C5CCNCC5)oc4C)c3)c2n1` here?
Answer: The inhibition was -5.64%.

Question: And the inhibition (PRVABC59, Concentration 99.9 uM, Number of replicates 2.0, Standard deviation 2.936734747350333 %)?
Answer: The inhibition was -6.74%.

Question: What does the source list for `Cc1cc(CO)c2cccc(NC(=O)c3nc(-c4ccccc4)oc3C(F)(F)F)c2n1`?
Answer: inhibition (PRVABC59, Concentration 49.95 uM, Number of replicates 2.0, Standard deviation 2.699761899961709 %): 15.3%; inhibition (PRVABC59, Concentration 99.9 uM, Number of replicates 2.0, Standard deviation 2.5993991268892636 %): 24.8%

Question: What does the source list for `Cc1cc(CO)c2cccc(NC(=O)c3nc(C4CCNCC4)oc3C)c2n1`?
Answer: inhibition (PRVABC59, Concentration 49.95 uM, Number of replicates 2.0, Standard deviation 16.97136657317194 %): 81.5%; inhibition (PRVABC59, Concentration 99.9 uM, Number of replicates 2.0, Standard deviation 2.022315036184036 %): 88.9%

Question: How did the inhibition (PRVABC59, Concentration 49.95 uM, Number of replicates 2.0, Standard deviation 3.130141914719793 %) turn out when `Cc1cc(CO)c2cccc(Cc3ccccc3NC(=O)c3nc(C4CCNCC4)oc3C)c2n1` was run?
Answer: Its inhibition is 12.3%.

Question: And the inhibition (PRVABC59, Concentration 99.9 uM, Number of replicates 2.0, Standard deviation 0.6412983547468495 %)?
Answer: Its inhibition is 60.8%.

Question: Which results are given for `Cc1cc(CO)c2cccc(NC(=O)[C@H]3CCNC3)c2n1`?
Answer: inhibition (PRVABC59, Concentration 49.95 uM, Number of replicates 2.0, Standard deviation 1.562551081581127 %): -4.16%; inhibition (PRVABC59, Concentration 99.9 uM, Number of replicates 2.0, Standard deviation 2.5850257028478962 %): 4.64%

Question: For `Cc1cc(N)c2cc(Cl)cc(Cl)c2n1`, which inhibition (PRVABC59, Concentration 99.9 uM, Number of replicates 2.0, Standard deviation 12.824277322413067 %) is on record?
Answer: Its inhibition is -8.83%.

Question: Which inhibition (PRVABC59, Concentration 49.5 uM, Number of replicates 2.0, Standard deviation 1.8234550992150553 %) does the source give for `COC(=O)c1ccc(F)c(Cn2cc(C3CCNCC3)c(C)n2)c1` here?
Answer: The inhibition was 1.56%.

Question: And the inhibition (PRVABC59, Concentration 99.01 uM, Number of replicates 2.0, Standard deviation 0.947622366220452 %)?
Answer: The inhibition was 0.074%.

Question: What about the inhibition (PRVABC59, Concentration 198.0 uM, Number of replicates 2.0, Standard deviation 0.08409628118336304 %) of the same compound?
Answer: Its inhibition is 3.65%.

Question: Which inhibition (PRVABC59, Concentration 49.5 uM, Number of replicates 2.0, Standard deviation 2.68247440066745 %) does the source give for `COc1cc(COc2cc(C)nc3ncnn23)nc(N2CCNCC2)n1` here?
Answer: The inhibition was 1.51%.

Question: What about the inhibition (PRVABC59, Concentration 99.01 uM, Number of replicates 2.0, Standard deviation 1.6078501771858478 %) of the same compound?
Answer: The inhibition was 0.374%.

Question: And the inhibition (PRVABC59, Concentration 198.0 uM, Number of replicates 2.0, Standard deviation 1.0644090707345926 %)?
Answer: Its inhibition is 1.09%.
